From ChEMBL document CHEMBL1157539, “Thousands of chemical starting points for antimalarial lead identification” (Nature, 2010)

How the values were obtained:
Format in all cases: functional
Plasmodium falciparum [1] = test: GSK_TCMDC: Inhibition of Plasmodium falciparum 3D7 in whole red blood cells, using parasite LDH activity as an index of growth. Test compounds present at 2uM
Plasmodium falciparum [2] = test: GSK_TCMDC: Inhibition of Plasmodium falciparum Dd2 in whole red blood cells, using parasite LDH activity as an index of growth. Test compounds present at 2uM
HepG2 = test: GSK_TCMDC: Percent inhibition of human HepG2 cell line. Test compounds present at 10uM.

Row | Structure (SMILES) | Inhibition (Plasmodium falciparum [1]) | Inhibition (Plasmodium falciparum [2]) | Inhibition (HepG2)
1 | Br.Fc1ccc(C2N=C(SCCSC3=NC(c4ccc(F)cc4)C(c4ccc(F)cc4)N3)NC2c2ccc(F)cc2)cc1 (stereo unspecified) | 99% | 69% | 18%
2 | O=C(O)C(F)(F)F.O=S(=O)(NC1CCCCN(Cc2ccccc2O)C1)c1ccc(C(F)(F)F)cc1 (stereo unspecified) | 84% | 39% | 1%
3 | c1ccc(CN2CCC(Nc3ccc(-c4c[nH]nc4-c4ccccn4)nc3)CC2)cc1 | 97% | 23% | 1%
4 | CCC(=O)Nc1cc(=O)[nH]c2nc(-c3ccc(Cl)cc3)nn12 | 84% | 62% | 3%
5 | CC(C)CNC(=O)c1cncc(-c2ccc(CN(C)C3CCN(C)CC3)cc2)c1.O=C(O)C(F)(F)F | 100% | 84% | 15%
6 | CC(=O)N1N=C(c2ccccc2)Sc2c1nc(-c1ccc(Cl)cc1)n2C(C)=O | 94% | 18% | 0%
7 | O=C(Cn1c(CCc2cccc(F)c2F)cc(=O)c2cccnc21)N(CCCn1ccnc1)Cc1ccc(-c2ccc(C(F)(F)F)cc2)cc1 | 96% | 47% | 38%
8 | O=C(/C=C/c1ccc(Cl)c(Cl)c1)NCCCCN1CCCN(C(=O)Nc2ccc(Cl)c(Cl)c2)CC1 | 96% | 1% | 22%
9 | Fc1cccc(COc2ccc(Nc3ncnc4sc(C#CC5CCCCN5)cc34)cc2Cl)c1.O=C(O)C(F)(F)F (stereo unspecified) | 100% | 100% | 30%
10 | COc1ccc2nccc([C@@H](O)CN3CCC(NC(=O)/C=C/c4ccnc5ccccc45)CC3)c2c1 | 91% | 12% | 19%
11 | OCCN1CCN(C(=S)Nc2ccccc2)CC1 | 97% | 7% | 6%
12 | Cc1cccc2nc(-c3ccc(-c4ccc(NC(=O)CN5CCN(C)CC5)cc4)s3)[nH]c12 | 95% | 86% | 56%
13 | Cc1cccc2nc(-c3cccc(-c4cccc(NC(=O)c5cccnc5Cl)c4)c3)[nH]c12 | 97% | 32% | 0%
14 | O=C(/C=C/c1ccc(C(F)(F)F)cc1)N1CCC(CCN2CCC(c3c[nH]c4ccccc34)CC2)CC1 | 100% | 77% | 70%
15 | O=C(Nc1ccc(-c2cccc(-c3nc4cc(C(F)(F)F)ccc4[nH]3)c2)cc1)c1csnn1 | 98% | 25% | 42%
16 | CN1CCCC(CN2CCN(Cc3cccc(-c4ccc(-c5nc6cc(C(F)(F)F)ccc6[nH]5)cc4)c3)CC2)C1.O=C(O)C(F)(F)F (stereo unspecified) | 99% | 96% | 100%
17 | CN(C)CCC1CCN(CCS(=O)(=O)c2cccc(Nc3ncc(-c4cccc(F)c4)cn3)c2)CC1 | 96% | 12% | 59%
18 | O=C(O)C(F)(F)F.O=[N+]([O-])c1cccc(CNCC2CCN(Cc3ccc(-c4ccccc4)cc3)CC2)c1 | 100% | 91% | 28%
19 | O=c1cc(NCCCNCc2cc(Cl)cc(Cl)c2OCc2ccccc2)[nH]c2ccccc12 | 91% | 50% | 0%
20 | O=C(/C=C/c1ccc(Cl)c(Cl)c1)NC1CCN(Cc2ccc(O)cc2)C1.O=C(O)C(F)(F)F (stereo unspecified) | 97% | 4% | 15%
21 | Cl.Oc1ccc2[nH]c(-c3cccs3)nc2c1CN1CCC(N2CCCC2)CC1 | 100% | 13% | 6%

Row | Structure (SMILES) | Inhibition (Plasmodium falciparum [1]) | Inhibition (Plasmodium falciparum [2]) | Inhibition (HepG2)
22 | CCOc1ccc(C(=O)Nc2ccc(-c3nc4ccccc4[nH]3)cc2)cc1[N+](=O)[O-] | 100% | 70% | 22%
23 | CN(C)C(CNc1ncnc2cc(Cl)ccc12)Cc1ccccc1 (stereo unspecified) | 96% | 88% | 13%
24 | Fc1cc(Cl)ccc1Nc1ccnc2cc(I)ccc12 | 90% | 10% | 11%
25 | O=C(Nc1ccc(-c2ccc(CN3CCNCC3)cc2)cc1)c1cccc(Cl)c1.O=C(O)C(F)(F)F | 91% | 16% | 58%
26 | COc1ccc(Nc2nc(N3CCCC3)c3ccccc3n2)cc1.Cl | 100% | 98% | 40%
27 | Cc1ccc2[nH]c(/C=C/c3cccc4cc[nH]c34)nc2c1 | 100% | 92% | 9%
28 | Cl.O=S(=O)(c1ccc2ccccc2c1)N1CCCN(Cc2ccc(OCCCN3CCCCC3)cc2)CC1 | 98% | 11% | 43%
29 | CC(C)C1c2ccc(O)cc2CC2C(=O)N(C3CCCCC3)C(=O)N21 (stereo unspecified) | 95% | 88% | 2%
30 | Cc1c(C(=O)N2CCc3cc4nccc(N5CCN6CCC[C@H]6C5)c4cc32)cnn1-c1ccc(C#N)cc1.Cl | 90% | 27% | 0%
31 | COc1c(C2CCN(CCCCNC(=O)c3ccc(-c4ccc(C#N)cc4)c(O)c3)CC2)ccc2c1CCCC2.Cl | 100% | 78% | 35%
32 | N#Cc1ccc(-c2nc(CO)c(C(=O)NCCCCN3CCC(c4ccc5c(c4OCC(N)=O)CCCC5)CC3)s2)cc1 | 92% | 0% | 9%
33 | COc1ccc(C(=O)N2CCC(C(=O)NC(C)c3ccc(-n4ccnc4)cc3)CC2)c2ccccc12 (stereo unspecified) | 83% | 79% | 12%
34 | CC(=O)Oc1c(C2C=CCCC2)c(OC(C)=O)c2ccccc2c1OC(C)=O (stereo unspecified) | 95% | 79% | 10%
35 | Cc1noc(C)c1-c1cccc(CNCc2ccc(-c3ccc(-c4nc5cccc(C)c5[nH]4)cc3)cc2)c1.O=C(O)C(F)(F)F | 100% | 95% | 28%
36 | CCCc1cc(N2CCC(c3ccccc3)(N3CCCCC3)CC2)nc(Nc2ccc(OC)cc2)n1 | 81% | 28% | 13%
37 | CC1(C)C=C(c2ccncc2)c2cc(Cl)ccc2O1.Cl | 97% | 22% | 0%
38 | CCOc1cc(C(=O)Nc2ccc3nc(N4CCN(C)CC4)cc(C)c3c2)cc(OCC)c1OCC | 97% | 50% | 14%
39 | CCC(C)NS(=O)(=O)c1ccc2nc(Nc3ccc(C)c(Cl)c3)n(C3CCCCC3)c2c1 (stereo unspecified) | 99% | 98% | 0%
40 | CC(=O)Nc1ccc(S(=O)(=O)N2CCN(c3nc(NC4CCCC4)c4ccccc4n3)CC2)cc1 | 88% | 2% | 7%
41 | CCC(C)NS(=O)(=O)c1ccc2nc(Nc3cccc(SC)c3)n(C(C)C(C)C)c2c1 (stereo unspecified) | 94% | 70% | 0%
42 | OC(c1ccc(Cl)cc1)(c1ccc(Cl)cc1)C(c1ccc(Cl)cc1)n1ccnc1 (stereo unspecified) | 100% | 100% | 15%

Row | Structure (SMILES) | Inhibition (Plasmodium falciparum [1]) | Inhibition (Plasmodium falciparum [2]) | Inhibition (HepG2)
43 | COc1ccc(C2C(C(=O)Nc3ccc(C)cc3Br)c3ccccc3C(=O)N2C)cc1 (stereo unspecified) | 96% | 2% | 4%
44 | CCOc1ccc2[nH]c(C)cc(=NN=Cc3ccncc3)c2c1 | 99% | 78% | 8%
45 | FC(F)(F)c1ccc2[nH]ccc(=NN=Cc3cccnc3)c2c1 | 100% | 40% | 0%
46 | Cc1cccc2nc(-c3cccc(-c4ccc(NC(=O)NC(C)C)cc4)c3)[nH]c12 | 98% | 44% | 30%
47 | O=C(Cc1ccccc1)NC1(c2ccccc2)CCN(CCc2c[nH]c3ccc(F)cc23)CC1 | 87% | 62% | 29%
48 | CC(C)C[C@H](NC(=O)c1ccc(F)cc1)C(=O)N[C@H](/C=N/NC(=O)c1ccccc1)CCc1ccccc1 | 92% | 61% | 1%
49 | O=C(Nc1ccc(Cl)cc1)Nc1cccc(-c2ccc(-c3nc4cc(F)ccc4[nH]3)cc2)c1 | 100% | 99% | 73%
50 | O=C(Cn1c(=O)cnc2ccccc21)Nc1cccc(C(=O)Nc2cccc(C(F)(F)F)c2)c1 | 90% | 66% | 0%
51 | CC(C)c1sc(N2CCN(C)CC2)nc1C(=O)NCCc1ccc(Br)cc1.O=C(O)C(F)(F)F | 89% | 60% | 0%
52 | CNCc1ccc(-c2ccc3ccnc(N)c3c2)cc1 | 94% | 98% | 46%
53 | Cc1noc(-c2ccc3c(c2)CCN(CCC2CCC(NC(=O)c4cc5ccccc5[nH]4)CC2)CC3)n1.Cl (stereo unspecified) | 99% | 41% | 21%
54 | COc1ccc(OC)c(NC(=O)C2c3ccccc3C(=O)N(CC(C)C)C2c2cccs2)c1 (stereo unspecified) | 100% | 66% | 9%
55 | COc1ccc(-c2cc(-c3nc4cc(CN)ccc4[nH]3)c(=O)n(C)c2)cc1OC | 85% | 56% | 0%
56 | COc1cccc(CCNCc2ccc(-c3cccc(CNC4CCCC4)c3)cc2)c1.O=C(O)C(F)(F)F | 100% | 45% | 14%
57 | COc1cc2c(Nc3ccc(Br)cc3F)ncnc2cc1OCC1CCN(C)CC1.Cl | 97% | 16% | 10%
58 | CCNc1cc(C(=O)N[C@@H](Cc2ccccc2)[C@H](O)CNCCc2cccc(C(F)(F)F)c2)cc(N2CCCC2=O)c1.O=CO | 96% | 93% | 7%
59 | CC(C)CNCc1cccc(-c2cccc(CN(CCN(C)C)C(=O)Nc3ccccc3)c2)c1.O=C(O)C(F)(F)F | 99% | 62% | 34%
60 | COCCNCc1ncsc1-c1ccc2c(Nc3ccc(Oc4ccccc4)cc3)ccnc2c1 | 91% | 93% | 34%
61 | COc1cc2nc(N(C)Cc3cccc(I)c3)nc(N)c2cc1OC | 100% | 88% | 7%
62 | CO/C(=C\C=C\c1cc2cc(Cl)c(Cl)cc2[nH]1)C(=O)NC1CCN(CCNc2ccccc2)CC1 | 100% | 98% | 60%
